According to PubChem BioAssay (NCATS):
Inconclusive results are not listed. A call without a number means that no potency is given here. Values without a mark were called inactive. Active and inactive are the calls of the source. Calls come from the whole dose curve; as a rule, active = well fitted curve in the direction sought with a large enough effect; inconclusive = small, poorly fitted or top-dose-only effect, or another doubt; inactive = no such curve, though single readings can be large; an effect the other way counts as inactive or inconclusive.

Legend:
[1] = target: Rap guanine nucleotide exchange factor 3 (Homo sapiens) (UniProt O95398); assay: Confirmatory qHTS for antagonist of cAMP-regulated guanine nucleotide exchange factor 3 (EPAC1) (AID 1645880); details: EPAC1 Rap1B-BODIPY-GDP exchange, fluorescence; activity, negative = inhibition: at 115 µM (top of the series); note: nearly all actives have a fitted effect of over 55% in size; note: potency is the fitted concentration of half-maximal effect
In short: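 Released BODIPY-GDP fluoresces less than Rap1-bound BODIPY-GDP; the signal is followed at 480/540 nm at 5-min intervals over 30 min, after 5 min at room temperature. Reactions contain 100 nM EPAC1, 250 nM RAP1B-BODIPY-GDP and 50 uM GDP; results are normalized to ATA and DMSO.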

[2] = target: Rap guanine nucleotide exchange factor 3 (Homo sapiens) (UniProt O95398); assay: Confirmatory qHTS for agonist of cAMP-regulated guanine nucleotide exchange factor 3 (EPAC1) (AID 1645881); note: nearly all actives have a fitted effect of over 75% in size; note: potency is the fitted concentration of half-maximal effect;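 for activation: EPAC1 catalysed release of BODIPY-GDP from Rap1B seen as fluorescence loss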
[3] = target: Rap guanine nucleotide exchange factor 4 (Homo sapiens) (UniProt Q8WZA2); assay: Confirmatory qHTS for agonist of cAMP-regulated guanine nucleotide exchange factor 4 (EPAC2) (AID 1645884);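 note: nucleotide exchange releases bodipy-GDP from Rap1 and this lowers its fluorescence; nearly all actives have a fitted effect of over 65% in size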; note: potency is the fitted concentration of half-maximal effect
[4] = target: Rap guanine nucleotide exchange factor 3 (Homo sapiens) (UniProt O95398); assay: Counterscreen qHTS for antagonist of cAMP-regulated guanine nucleotide exchange factor 3 (EPAC1) (AID 1645888)
In short: (§1)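 Measured: fluorescence of BODIPY-GDP bound to Rap1B, which falls as exchange proceeds. Conditions include 50 uM competing GDP, 5 and 30 min reads, and a later cAMP challenge for antagonist detection.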

[5] = target: Rap guanine nucleotide exchange factor 3 (Homo sapiens) (UniProt O95398); assay: Counterscreen qHTS for agonist of cAMP-regulated guanine nucleotide exchange factor 3 (EPAC1) (AID 1645889); note: nearly all actives have a fitted effect of over 40% in size; note: potency is the fitted concentration of half-maximal effect
In short: as §1

Sequence of Rap guanine nucleotide exchange factor 4 (Homo sapiens) (Q8WZA2 whole entry, looked up): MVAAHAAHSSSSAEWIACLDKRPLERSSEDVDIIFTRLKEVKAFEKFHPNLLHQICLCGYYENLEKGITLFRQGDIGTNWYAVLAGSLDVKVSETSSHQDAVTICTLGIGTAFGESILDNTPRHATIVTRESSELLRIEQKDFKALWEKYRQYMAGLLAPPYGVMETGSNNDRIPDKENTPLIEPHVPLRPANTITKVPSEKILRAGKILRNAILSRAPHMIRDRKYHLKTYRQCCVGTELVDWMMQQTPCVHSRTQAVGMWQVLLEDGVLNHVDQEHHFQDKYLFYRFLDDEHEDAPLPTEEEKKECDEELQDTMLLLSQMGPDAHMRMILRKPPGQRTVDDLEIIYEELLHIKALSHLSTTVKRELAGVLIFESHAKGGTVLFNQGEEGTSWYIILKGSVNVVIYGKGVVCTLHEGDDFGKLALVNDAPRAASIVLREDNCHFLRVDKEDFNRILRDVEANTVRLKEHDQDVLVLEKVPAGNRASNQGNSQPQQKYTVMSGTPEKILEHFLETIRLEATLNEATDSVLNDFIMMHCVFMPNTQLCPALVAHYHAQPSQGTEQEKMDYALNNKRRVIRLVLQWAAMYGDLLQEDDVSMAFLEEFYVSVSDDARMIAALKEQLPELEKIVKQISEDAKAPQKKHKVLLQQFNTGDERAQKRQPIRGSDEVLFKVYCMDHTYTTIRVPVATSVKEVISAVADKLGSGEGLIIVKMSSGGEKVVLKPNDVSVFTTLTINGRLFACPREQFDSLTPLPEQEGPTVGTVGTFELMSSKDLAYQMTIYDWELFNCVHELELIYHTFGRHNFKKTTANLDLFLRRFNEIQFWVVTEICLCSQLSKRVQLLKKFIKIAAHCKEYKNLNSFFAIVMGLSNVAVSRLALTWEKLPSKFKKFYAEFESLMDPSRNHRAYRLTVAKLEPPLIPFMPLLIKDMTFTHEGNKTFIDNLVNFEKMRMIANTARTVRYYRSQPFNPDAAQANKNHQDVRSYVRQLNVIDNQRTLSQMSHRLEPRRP
Sequence of Rap guanine nucleotide exchange factor 3 (Homo sapiens) (O95398 whole entry, looked up): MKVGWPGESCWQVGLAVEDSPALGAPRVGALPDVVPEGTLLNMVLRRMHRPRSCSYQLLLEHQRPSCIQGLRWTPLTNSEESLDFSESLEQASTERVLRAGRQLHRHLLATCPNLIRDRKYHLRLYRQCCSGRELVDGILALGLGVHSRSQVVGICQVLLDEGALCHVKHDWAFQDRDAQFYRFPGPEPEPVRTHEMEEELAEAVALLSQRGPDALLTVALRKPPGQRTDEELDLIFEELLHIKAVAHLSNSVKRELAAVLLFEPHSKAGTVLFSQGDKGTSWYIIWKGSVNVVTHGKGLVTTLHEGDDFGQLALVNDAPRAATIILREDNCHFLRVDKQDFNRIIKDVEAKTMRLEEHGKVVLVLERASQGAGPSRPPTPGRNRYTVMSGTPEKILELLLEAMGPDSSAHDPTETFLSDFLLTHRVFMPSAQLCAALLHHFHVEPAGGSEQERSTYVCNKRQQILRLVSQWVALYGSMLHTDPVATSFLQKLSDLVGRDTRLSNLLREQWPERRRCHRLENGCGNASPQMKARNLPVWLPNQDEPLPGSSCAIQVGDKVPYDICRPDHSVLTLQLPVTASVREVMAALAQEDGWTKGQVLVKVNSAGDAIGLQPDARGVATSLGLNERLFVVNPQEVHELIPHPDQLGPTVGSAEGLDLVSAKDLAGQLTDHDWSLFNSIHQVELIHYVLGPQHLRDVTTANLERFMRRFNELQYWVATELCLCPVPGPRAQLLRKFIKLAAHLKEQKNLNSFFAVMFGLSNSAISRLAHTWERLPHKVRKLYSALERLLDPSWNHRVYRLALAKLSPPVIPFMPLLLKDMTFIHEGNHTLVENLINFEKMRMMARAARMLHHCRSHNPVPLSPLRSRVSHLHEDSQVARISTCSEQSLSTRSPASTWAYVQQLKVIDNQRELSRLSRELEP

Row | SMILES | Potency [1] | Potency [2] | activation [3] | activity change, negative = inhibition [4] | activation [5] | Potency [3] | Potency [4] | Potency [5] | activity, negative = inhibition [1]
1 | c1ccc(C(c2ccccc2)c2ccn[nH]2)cc1 | inactive | inactive | 1.43% [at 17.1 µM, percent relative to cAMP agonist control] | -9.38% [at 30.8 µM] | 11.3% [at 30.8 µM] | – | – | – | –
2 | COc1cc(C(c2c(C(=O)O)[nH]c3ccccc23)c2c(C(=O)O)[nH]c3ccccc23)ccc1OCc1ccccc1 | 15.1 µM (active) | inactive | – | – | – | inactive | inactive | inactive | –
3 | CCCCOc1ccc(/C=C/C(=O)OCC(=O)NC(=O)NCC(C)C)cc1OCC | inactive | inactive | – | – | – | inactive | inactive | inactive | –
4 | O=C1c2cccc3c(N4CCCCC4)ccc(c23)C(=O)N1c1cccc(O)c1 | inactive | 100 µM (active) | – | – | – | 112 µM (active) | inactive | 50.1 µM (active) | –
5 | CNC(=O)c1ccc2snnc2c1 | inactive | inactive | – | – | – | inactive | inactive | inactive | –
6 | N#C/C(=C/c1ccc(N2CCCCC2)o1)C(=O)Nc1ccc(Cl)cc1 | inactive | 17.8 µM (active) | – | – | – | 100 µM (active) | inactive | 12.6 µM (active) | –
7 | O=C(CN1CCCC1)Nc1ccccc1Sc1ccc(Cl)cc1 | inactive | inactive | – | – | – | inactive | inactive | inactive | –
8 | O=C(O)CN1C(=O)/C(=C\c2cc(Br)ccc2OCc2ccc([N+](=O)[O-])cc2)SC1=S | 30.1 µM (active) | inactive | – | – | – | inactive | inactive | inactive | –
9 | COc1ccc(C2=CC(=O)OC3(CCCCC3)O2)cc1 | inactive | inactive | 5.5% [at 17.1 µM, percent relative to cAMP agonist control] | -23.4% [at 30.8 µM] | 7.07% [at 30.8 µM] | – | – | – | –
10 | CCOC(=O)c1cc2c(ccn2C)n1Cc1ccccc1Cl | inactive | inactive | – | – | – | inactive | inactive | inactive | –
11 | CCOC(=O)N/N=C/c1ccc(OCCSc2ccc(Cl)cc2)c(OC)c1 | – | inactive | – | – | – | inactive | inactive | inactive | -73.5% (active)
12 | O=C(Nc1ccc2nc3n(c(=O)c2c1)CCCCC3)c1c(F)ccc([N+](=O)[O-])c1F | 15.1 µM (active) | inactive | – | – | – | inactive | inactive | inactive | –
13 | CCC(C)(C)C1CCc2c(sc(NC(=O)c3ccccc3C(=O)O)c2C#N)C1 (stereo not given) | 75.7 µM (active) | inactive | – | – | – | inactive | inactive | inactive | –
14 | COc1c(S(=O)(=O)N2CCCC2)ccc(Cl)c1Cl | inactive | inactive | 4.79% [at 17.1 µM, percent relative to cAMP agonist control] | -12% [at 30.8 µM] | 23.7% [at 30.8 µM] | – | – | – | –
15 | O=C(c1ccccc1)C(c1ccccc1)c1ccccc1 | inactive | inactive | 0.697% [at 17.1 µM, percent relative to cAMP agonist control] | 2.63% [at 30.8 µM] | 12.8% [at 30.8 µM] | – | – | – | –
16 | O=C(c1ccco1)N(Cc1ccccc1)c1cccc([N+](=O)[O-])c1 | inactive | inactive | – | – | – | inactive | inactive | inactive | –
17 | Cc1cc(C)n(Cc2ccc(C(=O)N/N=C/c3ccc(-c4ccc([N+](=O)[O-])cc4)o3)o2)n1 | 47.8 µM (active) | inactive | – | – | – | inactive | inactive | inactive | –
18 | COc1cc(C(=O)c2ccccc2)c([N+](=O)[O-])cc1OC | inactive | inactive | – | – | – | inactive | inactive | inactive | –
19 | CCCC(=O)NCCCc1nc2ccccc2n1C | inactive | inactive | – | – | – | inactive | inactive | inactive | –
20 | Cc1ccc(-c2ccccc2C2=CC(=O)CC(C)(C)C2=O)cc1 | inactive | inactive | -2.04% [at 17.1 µM, percent relative to cAMP agonist control] | 11.7% [at 30.8 µM] | 11.7% [at 30.8 µM] | – | – | – | –
21 | CNC(=O)CSc1nc2ccccc2c(=O)n1-c1cc(OC)ccc1OC | inactive | inactive | -3% [at 17.1 µM, percent relative to cAMP agonist control] | -17.1% [at 30.8 µM] | 5.72% [at 30.8 µM] | – | – | – | –
22 | O=C(O)c1ccccc1N=N/C(=N/Nc1cc(S(=O)(=O)O)ccc1O)c1ccccc1 | 44.7 µM (active) | inactive | -5.11% [at 17.1 µM, percent relative to cAMP agonist control] | -3.19% [at 30.8 µM] | -1.6% [at 30.8 µM] | – | – | – | –
23 | Cc1cc(C)c(S(=O)(=O)c2ccc(F)cc2)c(C)c1 | inactive | inactive | 0% [at 17.1 µM, percent relative to cAMP agonist control] | -27.6% [at 30.8 µM] | -0.628% [at 30.8 µM] | – | – | – | –
24 | O=C(c1ccccc1)c1cccc(C(=O)c2ccccc2)c1 | inactive | inactive | – | – | – | inactive | inactive | inactive | –
25 | CNc1ccc(-c2nc(-c3ccco3)no2)cc1[N+](=O)[O-] | inactive | inactive | – | – | – | inactive | inactive | inactive | –

Row | SMILES | Potency [1] | Potency [2] | activation [3] | activity change, negative = inhibition [4] | activation [5] | Potency [3] | Potency [4] | Potency [5] | activity, negative = inhibition [1]
26 | CCOC(=O)C1=C(C)N=c2s/c(=C\c3ccc(OCC(=O)O)cc3)c(=O)n2C1c1ccc(OC(C)C)cc1 (stereo not given) | 75.7 µM (active) | inactive | – | – | – | inactive | inactive | inactive | –
27 | COc1ccc(/C=C2/SC(=S)N(NS(=O)(=O)c3ccc(C)cc3)C2=O)cc1 | 47.8 µM (active) | inactive | – | – | – | inactive | inactive | inactive | –
28 | COc1ccc2nc(N3C(=O)C(O)=C(C(=O)c4ccco4)C3c3ccc(C)o3)sc2c1 (stereo not given) | 26.9 µM (active) | inactive | – | – | – | inactive | inactive | inactive | –
29 | N=c1c(S(=O)(=O)c2ccc(Br)cc2)cc2c(=O)n3ccccc3nc2n1C1CCCC1 | inactive | inactive | – | – | – | inactive | inactive | inactive | –
30 | Cc1ccc(S(=O)(=O)NCc2ccccc2)cc1C(=O)N1CCCC(C(F)(F)F)C1 (stereo not given) | inactive | inactive | – | – | – | inactive | inactive | inactive | –
31 | Cc1cc(=O)oc2cc(NC(=O)C(C)Oc3ccccc3)ccc12 (stereo not given) | inactive | inactive | – | – | – | inactive | inactive | inactive | –
32 | CN(C)c1ccccc1-c1cc(NC=O)c2ncc(-c3cccc(C(F)(F)F)c3)n2c1 | 47.8 µM (active) | inactive | – | – | – | inactive | inactive | inactive | –
33 | CCOC(=O)CSc1nc2c(c(=O)n(C)c(=O)n2C)n1Cc1ccccc1F | inactive | inactive | – | – | – | inactive | inactive | inactive | –
34 | O=C(Cc1ccc(Br)cc1)N(Cc1ccccc1)c1ccccn1 | inactive | inactive | – | – | – | inactive | inactive | inactive | –
35 | Cc1ccc(C(=O)NCCCNC(=O)c2ccc(Cl)cc2)cn1 | inactive | inactive | – | – | – | inactive | inactive | inactive | –
36 | COc1nc(-c2ccccc2)c2cc(Br)ccc2n1 | inactive | inactive | -6.23% [at 17.1 µM, percent relative to cAMP agonist control] | 8.88% [at 30.8 µM] | 24.2% [at 30.8 µM] | – | – | – | –
37 | CN(CCC#N)C(=O)COC(=O)c1c2c(nc3ccccc13)/C(=C\c1ccco1)CC2 | 9.53 µM (active) | inactive | – | – | – | inactive | inactive | inactive | –
38 | O=C1C(=Cc2ccccc2Cl)CCc2ccccc21 | inactive | inactive | – | – | – | inactive | inactive | inactive | –
39 | CC(=O)OC1CSC2c3ccccc3C(=O)N2Cc2sccc21 (stereo not given) | inactive | inactive | – | – | – | inactive | inactive | inactive | –
40 | Cc1cc(C(=O)c2ccc3ccccc3c2)c(C)o1 | inactive | inactive | – | – | – | inactive | inactive | inactive | –
41 | CCC(=O)NC(c1ccc(C)cc1)c1cc([N+](=O)[O-])c2cccnc2c1O (stereo not given) | 53.6 µM (active) | inactive | – | – | – | inactive | inactive | inactive | –
42 | O=S(=O)(O)c1cc(O)c2cc(Nc3ccccc3)ccc2c1 | 37.9 µM (active) | inactive | – | – | – | inactive | inactive | inactive | –
43 | CCOc1ccc(Br)cc1S(=O)(=O)Nc1ccc(S(=O)(=O)Nc2cc(C)on2)cc1 | 19 µM (active) | inactive | – | – | – | inactive | inactive | inactive | –
44 | COc1cc2c(cc1OC)C(COc1ccc(F)cc1)N(C(C)=O)CC2 (stereo not given) | inactive | inactive | – | – | – | inactive | inactive | inactive | –
45 | COc1cccc(-c2nc(CS(=O)(=O)CC(=O)N3CCN(C)CC3)c(C)o2)c1 | inactive | inactive | – | – | – | inactive | inactive | inactive | –
46 | CCCCN(CCCC)Cc1cc(=O)oc2cc(C)c(Cl)cc12 | inactive | inactive | – | – | – | inactive | inactive | inactive | –
47 | CC(=O)NC(c1cccc(F)c1)c1nc(-c2cccs2)cs1 (stereo not given) | inactive | inactive | – | – | – | inactive | inactive | inactive | –
48 | COc1ccc(C2N(c3ccc(Cl)cc3)N=C(C(C)=O)N(C)N2C(C)=O)cc1 (stereo not given) | inactive | inactive | 11.9% [at 17.1 µM, percent relative to cAMP agonist control] | -11.6% [at 30.8 µM] | 29.6% [at 30.8 µM] | – | – | – | –
49 | Cc1ccc(C(C)C)c(OCc2ccc(C(=O)N/N=C/c3ccc(O)c(O)c3)cc2)c1 | 33.8 µM (active) | inactive | – | – | – | inactive | inactive | inactive | –
50 | O=C(c1ccc(CN2CCc3ccccc3C2)cc1)N1CCCCC1 | inactive | inactive | – | – | – | inactive | inactive | inactive | –
